Here are results for four compounds from PubChem BioAssay (EPA / NIEHS).

Experiment [1] is described as follows: ATG_GLI_CIS: Attagene CIS-FACTORIAL HepG2 Assay for human Zinc Finger Protein GLI1 (AID 2282945). Conditions: HepG2, Attagene cis-factorial reporter mRNA, GLI element; actives raise or lower the signal. The method in brief:
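Bidirectional curve fits relative to DMSO, using reporter mRNA levels from RT-PCR plus capillary electrophoresis. Cells were HepG2 transiently carrying cis-regulated reporter constructs, harvested 24 h after dosing.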

Experiment [2] deals with Bile acid receptor (Homo sapiens) (UniProt Q96RI1). Put plainly: ATG_IR1_CIS: Attagene CIS-FACTORIAL HepG2 Assay for human Nuclear Receptor Subfamily 1 Group H Member 4 (NR1H4), IR1 submotif (AID 2282946). Conditions: IR1 reporter transcription, actives raise or lower the signal. In outline: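 HepG2 cells transiently transfected with multiplexed cis-element reporter units read endogenous transcription factor activity. After 24 h compound exposure, reporter mRNA was quantified by RT-PCR, fluorescent labelling, HpaI digestion and capillary electrophoresis; bidirectional fitting versus DMSO baseline.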
Chain of Bile acid receptor (Homo sapiens) (Q96RI1 whole entry, looked up): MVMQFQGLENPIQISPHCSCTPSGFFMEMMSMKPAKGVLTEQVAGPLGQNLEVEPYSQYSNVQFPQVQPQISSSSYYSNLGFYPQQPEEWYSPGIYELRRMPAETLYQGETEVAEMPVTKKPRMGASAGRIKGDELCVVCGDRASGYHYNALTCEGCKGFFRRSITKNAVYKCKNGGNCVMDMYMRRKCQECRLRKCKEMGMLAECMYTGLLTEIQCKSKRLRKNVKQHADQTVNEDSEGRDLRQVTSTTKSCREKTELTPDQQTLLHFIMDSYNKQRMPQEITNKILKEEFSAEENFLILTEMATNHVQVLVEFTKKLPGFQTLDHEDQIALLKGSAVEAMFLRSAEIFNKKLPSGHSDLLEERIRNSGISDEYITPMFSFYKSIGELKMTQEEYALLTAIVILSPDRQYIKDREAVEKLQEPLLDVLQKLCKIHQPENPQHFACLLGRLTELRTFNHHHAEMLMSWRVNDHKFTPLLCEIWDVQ

A short description of experiment [3]: ATG_GRE_CIS: Attagene CIS-FACTORIAL HepG2 Assay for human Glucocorticoid Response Elements (GRE) (AID 2282947). Conditions: HepG2 GRE cis-reporter, Attagene multiplex mRNA; actives raise or lower the signal. In outline:
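Multiplexed cis-reporter mRNA induction, HepG2, 24 h post-dose. RT-PCR, FAM-labelled, HpaI-digested amplicons by CE. Bidirectional fit vs DMSO.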

Experiment [4] can be described thus: ATG_ISRE_CIS: Attagene CIS-FACTORIAL HepG2 Assay for human Interferon Regulatory Factor 1 (IRF1) binding to an Interferon-Stimulated Response Element (ISRE) (AID 2282948). Conditions: HepG2 ISRE cis-reporter (Attagene), mRNA transcription readout; actives raise or lower the signal. The method in brief: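 Signal reflects induction or loss of ISRE-linked reporter mRNA in transiently transfected HepG2 cells after a 24 h treatment, detected by fluorescent RT-PCR fragments on capillary electrophoresis and normalised to DMSO.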

A short description of experiment [5]: ATG_M_32_CIS: Attagene CIS-FACTORIAL HepG2 Assay for M32 Transcription Factor (Internal Marker) (AID 2282949).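 Also: background control marker of the multiplexed CIS panel rather than a real target.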 Conditions: HepG2 Attagene cis-factorial M32 reporter, mRNA; actives raise or lower the signal. In outline: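 Transient MRTU transfection of HepG2; 24 h compound treatment; TriZol RNA, oligo(dT) RT, reporter PCR, 6-FAM primer extension, HpaI cut, CE. Gain/loss of signal vs DMSO.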

The nature of experiment [6]: ATG_M_06_CIS: Attagene CIS-FACTORIAL HepG2 Assay for M06 Transcription Factor (Internal Marker) (AID 2282950). Conditions: HepG2 Attagene CIS-FACTORIAL M06 internal marker reporter; actives raise or lower the signal. In outline:
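Cells (HepG2, transiently carrying cis-driven reporter units) receive chemical for 24 h before RNA isolation. Reporter cDNA is PCR-amplified, FAM-labelled by primer extension, HpaI-digested and sized on a capillary analyser.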

The target of experiment [7] is Hepatocyte nuclear factor 6 (Homo sapiens) (UniProt Q9UBC0). Briefly: ATG_HNF6_CIS: Attagene CIS-FACTORIAL HepG2 Assay for human Hepatocyte Nuclear Factor 6 (HNF6) (AID 2282952). Conditions: HepG2 Attagene cis-factorial HNF6 reporter transcription; actives raise or lower the signal. The method in brief:
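Readout: fluorescent reporter-transcript fragments resolved by capillary electrophoresis after RT-PCR, reflecting endogenous factor activity in transfected HepG2. Exposure 24 h. Gain or loss of signal fitted bidirectionally against DMSO.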

Experiment [8] deals with Heat shock factor protein 1 (Homo sapiens) (UniProt Q00613). Briefly: ATG_HSE_CIS: Attagene CIS-FACTORIAL HepG2 Assay for human Heat Shock Transcription Factor 1 (HSE) (AID 2282953). Conditions: HepG2 HSE cis-reporter, Attagene RNA transcription; actives raise or lower the signal. In outline: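 Liver-derived HepG2 cells carry transiently introduced multiple reporter units governed by cis promoters. Reporter RNA measured 24 h post-dose through reverse transcription, PCR amplification, fluorescent labelling and capillary electrophoresis, normalised to DMSO.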
Chain of Heat shock factor protein 1 (Homo sapiens) (Q00613 whole entry, looked up): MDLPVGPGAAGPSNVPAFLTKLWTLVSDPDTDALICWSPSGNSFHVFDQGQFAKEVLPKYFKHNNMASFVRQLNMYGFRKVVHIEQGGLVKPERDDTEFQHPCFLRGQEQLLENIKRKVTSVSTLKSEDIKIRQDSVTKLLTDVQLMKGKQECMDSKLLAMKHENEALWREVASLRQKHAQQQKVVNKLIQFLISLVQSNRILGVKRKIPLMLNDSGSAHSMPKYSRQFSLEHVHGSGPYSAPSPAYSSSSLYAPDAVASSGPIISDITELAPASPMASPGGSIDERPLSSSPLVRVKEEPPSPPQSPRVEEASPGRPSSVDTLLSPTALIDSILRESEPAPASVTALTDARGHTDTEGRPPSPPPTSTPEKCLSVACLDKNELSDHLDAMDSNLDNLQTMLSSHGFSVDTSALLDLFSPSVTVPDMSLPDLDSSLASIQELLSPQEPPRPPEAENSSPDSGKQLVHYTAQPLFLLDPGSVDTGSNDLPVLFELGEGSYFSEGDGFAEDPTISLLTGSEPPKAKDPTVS

The nature of experiment [9]: ATG_MRE_CIS: Attagene CIS-FACTORIAL HepG2 Assay for human Metal Responsive Element (MRE) (AID 2282954). Conditions: HepG2 MRE cis-reporter transcription, Attagene multiplex; actives raise or lower the signal. In outline: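 Multiplexed cis-reporter assay in human HepG2 liver cells, 24 h incubation with test chemical. Reporter transcripts measured by RT-PCR and capillary electrophoresis; values from bidirectional curve fitting versus DMSO.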

The nature of experiment [10]: ATG_PBREM_CIS: Attagene CIS-FACTORIAL HepG2 Assay for human Phenobarbital-responsive Enhancer Module (PBREM) (AID 2282955). Conditions: HepG2 PBREM cis-reporter, Attagene multiplexed transcription; actives raise or lower the signal. The method in brief: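 HepG2 cells transiently transfected with multiple cis-regulated reporter transcription units; endogenous factor activity at the PBREM element measured as reporter mRNA 24 h after dosing, via RT-PCR and capillary electrophoresis of fluorescent fragments; bidirectional fitting versus DMSO.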

Experiment [11] has as its target Paired box protein Pax-6 (Homo sapiens) (UniProt P26367). Briefly: ATG_Pax6_CIS: Attagene CIS-FACTORIAL HepG2 Assay for human Paired Box 6 (PAX6) (AID 2282956). Conditions: HepG2 CIS-FACTORIAL PAX6 reporter transcription, RNA readout; actives raise or lower the signal. The method in brief: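 Values derive from bidirectional curve fitting of reporter mRNA signal relative to DMSO. HepG2 cells bearing transfected cis-regulated MRTUs were exposed for 24 h; transcripts were read by RT-PCR and capillary electrophoresis.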

Experiment [12] in a line: ATG_PXRE_CIS: Attagene CIS-FACTORIAL HepG2 Assay for human Pregnane X Receptor Element (PXRE) (AID 2282957). Conditions: HepG2 Attagene CIS-FACTORIAL PXRE reporter, mRNA; actives raise or lower the signal. In outline:
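Read-out: fluorescence of reporter-specific RT-PCR products resolved by capillary electrophoresis, fitted bidirectionally relative to DMSO. Human HepG2 liver cells carried transfected cis-promoter reporter units and were exposed to chemicals for 24 h.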

Experiment [13] can be described thus: ATG_RORE_CIS: Attagene CIS-FACTORIAL HepG2 Assay for human RAR-related Orphan Receptor Element (RORE) (AID 2282959). Conditions: HepG2 Attagene cis-factorial RORE reporter, mRNA; actives raise or lower the signal. The method in brief: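 HepG2 cells transiently transfected with multiple cis-element reporter transcription units, exposed to chemical for 24 h. Reporter mRNA quantified by RT-PCR, 6-FAM primer-extension labeling, HpaI digestion and capillary electrophoresis; bidirectional fit versus DMSO baseline.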

The nature of experiment [14]: ATG_Sox_CIS: Attagene CIS-FACTORIAL HepG2 Assay for human SRY-box transcription factor (SOX) (AID 2282960). Conditions: HepG2 Attagene cis-factorial SOX reporter, mRNA; actives raise or lower the signal. The method in brief:
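HepG2 cells transiently transfected with cis-element-driven multiple reporter transcription units, dosed 24 h; reporter mRNA measured by RT-PCR, FAM labelling, HpaI digestion and capillary electrophoresis. Bidirectional fit versus DMSO baseline.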

The target in experiment [15] is Transcription factor Sp1 (Homo sapiens) (UniProt P08047). Briefly: ATG_Sp1_CIS: Attagene CIS-FACTORIAL HepG2 Assay for human Specificity Protein 1 (Sp1) (AID 2282961). Conditions: HepG2 Sp1 cis-reporter transcription, actives raise or lower the signal. The method in brief:
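HepG2 cells transiently transfected with multiple reporter transcription units driven by cis-regulatory elements; Sp1-responsive reporter mRNA measured 24 h after dosing by RT-PCR and capillary electrophoresis fluorescence, fitted bidirectionally against DMSO baseline.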

The nature of experiment [16]: ATG_SREBP_CIS: Attagene CIS-FACTORIAL HepG2 Assay for human Sterol Regulatory Element Binding (SREBP) (AID 2282962). Conditions: HepG2 Attagene cis-factorial SREBP reporter, mRNA; actives raise or lower the signal. The method in brief:
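Values derive from bidirectional curve fitting with DMSO as baseline. The underlying measurement is reporter mRNA from cis-element-regulated units in transiently transfected HepG2, quantified by RT-PCR and capillary electrophoresis after 24 h exposure.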

Experiment [17] can be described thus: ATG_TA_CIS: Attagene CIS-FACTORIAL HepG2 Assay for human TA Basal Promoter (AID 2282964). Conditions: HepG2 Attagene CIS-factorial TA basal promoter reporter; actives raise or lower the signal. In outline: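 Background internal-marker endpoint from a 52-component HepG2 cis-reporter panel. Cells treated 24 h; reporter transcripts quantified via RT-PCR and CE fluorescence against DMSO baseline.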

Experiment [18] concerns the target Signal transducer and activator of transcription 3 (Homo sapiens) (UniProt P40763). Put plainly: ATG_STAT3_CIS: Attagene CIS-FACTORIAL HepG2 Assay for human Signal Transducer and Activator of Transcription 3 (STAT3) (AID 2282963). Conditions: HepG2, Attagene cis-factorial STAT3 reporter transcription; actives raise or lower the signal. The method in brief: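 Cis-factorial format: endogenous transcription factors in HepG2 drive transfected reporter units. After 24 h treatment, reporter RNA was reverse-transcribed, amplified, FAM-labelled and HpaI-digested before CE analysis; activity scored in both directions against DMSO.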

Experiment [19] addresses Hypoxia-inducible factor 1-alpha (Homo sapiens) (UniProt Q16665). Briefly: ATG_HIF1a_CIS: Attagene CIS-FACTORIAL HepG2 Assay for human Hypoxia Inducible Factor 1 (HIF1A) (AID 2282951). Conditions: HepG2 Attagene cis-factorial HIF1a reporter transcription; actives raise or lower the signal. The method in brief: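 HepG2 cells transiently transfected with multiplexed cis-promoter reporter units; reporter mRNA read 24 h after dosing by RT-PCR, 6-FAM primer-extension labelling, HpaI digestion and capillary electrophoresis. Bidirectional fit versus DMSO baseline.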

A short description of experiment [20]: ATG_PPRE_CIS: Attagene CIS-FACTORIAL HepG2 Assay for human Peroxisome Proliferator-activated Response Element (PPRE) (AID 2282958). Conditions: HepG2 PPRE cis-element reporter, Attagene transcription factor profiling; actives raise or lower the signal. The method in brief: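 HepG2 cells transiently transfected with multiplexed cis-element reporter units measure endogenous transcription factor activity. After 24 h compound exposure, reporter mRNA is quantified by RT-PCR, 6-FAM labeling, HpaI digestion and capillary electrophoresis; bidirectional fits are made against DMSO baseline.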

Structures are written as SMILES. Calls of active or inactive are those of the source. The calls were made as follows: active = hit-call score of the fitted dose curve at least 0.9, where 1 is the maximum; inactive = score below 0.9.

Chain of Transcription factor Sp1 (Homo sapiens) (P08047 whole entry, looked up): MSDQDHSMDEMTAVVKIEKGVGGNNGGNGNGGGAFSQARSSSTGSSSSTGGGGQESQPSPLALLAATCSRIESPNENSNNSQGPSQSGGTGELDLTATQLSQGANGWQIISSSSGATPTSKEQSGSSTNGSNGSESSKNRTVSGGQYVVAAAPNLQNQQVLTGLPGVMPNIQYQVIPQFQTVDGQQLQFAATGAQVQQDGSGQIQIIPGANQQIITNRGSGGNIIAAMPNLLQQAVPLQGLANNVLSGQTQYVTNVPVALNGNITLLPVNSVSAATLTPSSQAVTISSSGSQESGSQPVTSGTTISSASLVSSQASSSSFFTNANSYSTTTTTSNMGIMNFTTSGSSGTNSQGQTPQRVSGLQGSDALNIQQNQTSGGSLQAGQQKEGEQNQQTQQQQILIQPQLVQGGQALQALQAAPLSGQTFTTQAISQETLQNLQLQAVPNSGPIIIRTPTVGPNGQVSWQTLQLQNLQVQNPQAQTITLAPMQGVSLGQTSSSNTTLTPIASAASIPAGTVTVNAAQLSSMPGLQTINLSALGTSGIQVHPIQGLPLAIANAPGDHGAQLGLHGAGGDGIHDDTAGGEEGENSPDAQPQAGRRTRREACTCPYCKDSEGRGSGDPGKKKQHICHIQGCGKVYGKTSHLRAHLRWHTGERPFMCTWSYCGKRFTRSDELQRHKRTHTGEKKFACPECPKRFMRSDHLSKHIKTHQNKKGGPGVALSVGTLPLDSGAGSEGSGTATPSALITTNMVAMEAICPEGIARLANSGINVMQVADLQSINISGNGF
Chain of Signal transducer and activator of transcription 3 (Homo sapiens) (P40763 whole entry, looked up): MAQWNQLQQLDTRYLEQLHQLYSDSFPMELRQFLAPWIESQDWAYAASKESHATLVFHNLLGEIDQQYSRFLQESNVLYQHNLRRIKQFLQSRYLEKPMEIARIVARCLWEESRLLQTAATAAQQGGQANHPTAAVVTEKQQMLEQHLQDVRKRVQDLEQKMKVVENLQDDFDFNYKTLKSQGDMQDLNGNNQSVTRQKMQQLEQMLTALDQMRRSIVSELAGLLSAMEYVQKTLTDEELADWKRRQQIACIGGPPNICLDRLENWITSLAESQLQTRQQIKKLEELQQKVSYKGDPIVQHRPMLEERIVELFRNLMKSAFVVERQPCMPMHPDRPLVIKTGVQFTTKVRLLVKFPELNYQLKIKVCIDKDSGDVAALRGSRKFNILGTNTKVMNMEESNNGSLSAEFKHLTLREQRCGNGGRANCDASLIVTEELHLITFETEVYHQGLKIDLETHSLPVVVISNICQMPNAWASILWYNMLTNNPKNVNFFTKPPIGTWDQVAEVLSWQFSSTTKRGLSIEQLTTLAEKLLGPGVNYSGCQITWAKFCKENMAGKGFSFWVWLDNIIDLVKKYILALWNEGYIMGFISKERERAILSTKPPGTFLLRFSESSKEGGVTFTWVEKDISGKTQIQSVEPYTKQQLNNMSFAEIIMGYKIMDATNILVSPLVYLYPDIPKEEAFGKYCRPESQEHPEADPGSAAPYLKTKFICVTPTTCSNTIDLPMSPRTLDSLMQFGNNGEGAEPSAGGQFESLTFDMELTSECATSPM
Chain of Paired box protein Pax-6 (Homo sapiens) (P26367 whole entry, looked up): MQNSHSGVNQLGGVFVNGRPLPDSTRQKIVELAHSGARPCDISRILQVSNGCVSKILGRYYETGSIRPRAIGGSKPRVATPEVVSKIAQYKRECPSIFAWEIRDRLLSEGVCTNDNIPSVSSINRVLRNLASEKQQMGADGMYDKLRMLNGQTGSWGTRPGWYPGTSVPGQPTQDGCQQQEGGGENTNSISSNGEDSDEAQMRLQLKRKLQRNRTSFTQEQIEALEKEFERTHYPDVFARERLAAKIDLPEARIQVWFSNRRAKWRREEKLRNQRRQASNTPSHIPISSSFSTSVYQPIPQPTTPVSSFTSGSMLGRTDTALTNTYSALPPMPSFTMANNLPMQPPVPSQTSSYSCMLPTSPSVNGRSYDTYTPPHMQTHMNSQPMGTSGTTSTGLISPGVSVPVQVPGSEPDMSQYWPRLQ
Chain of Hepatocyte nuclear factor 6 (Homo sapiens) (Q9UBC0 whole entry, looked up, the tested form may be a part): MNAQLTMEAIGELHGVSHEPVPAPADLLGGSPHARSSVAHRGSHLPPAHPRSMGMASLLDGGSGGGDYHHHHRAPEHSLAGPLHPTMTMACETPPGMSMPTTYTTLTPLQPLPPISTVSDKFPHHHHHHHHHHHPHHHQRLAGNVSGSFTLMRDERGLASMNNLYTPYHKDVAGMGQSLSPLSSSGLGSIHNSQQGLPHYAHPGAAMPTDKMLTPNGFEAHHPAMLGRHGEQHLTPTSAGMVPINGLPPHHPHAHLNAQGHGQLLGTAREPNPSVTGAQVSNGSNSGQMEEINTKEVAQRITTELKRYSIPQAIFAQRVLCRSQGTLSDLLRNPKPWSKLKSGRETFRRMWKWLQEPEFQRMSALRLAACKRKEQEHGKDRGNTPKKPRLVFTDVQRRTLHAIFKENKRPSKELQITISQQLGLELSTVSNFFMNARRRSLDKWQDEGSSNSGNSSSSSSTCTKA
Chain of Hypoxia-inducible factor 1-alpha (Homo sapiens) (Q16665 whole entry, looked up): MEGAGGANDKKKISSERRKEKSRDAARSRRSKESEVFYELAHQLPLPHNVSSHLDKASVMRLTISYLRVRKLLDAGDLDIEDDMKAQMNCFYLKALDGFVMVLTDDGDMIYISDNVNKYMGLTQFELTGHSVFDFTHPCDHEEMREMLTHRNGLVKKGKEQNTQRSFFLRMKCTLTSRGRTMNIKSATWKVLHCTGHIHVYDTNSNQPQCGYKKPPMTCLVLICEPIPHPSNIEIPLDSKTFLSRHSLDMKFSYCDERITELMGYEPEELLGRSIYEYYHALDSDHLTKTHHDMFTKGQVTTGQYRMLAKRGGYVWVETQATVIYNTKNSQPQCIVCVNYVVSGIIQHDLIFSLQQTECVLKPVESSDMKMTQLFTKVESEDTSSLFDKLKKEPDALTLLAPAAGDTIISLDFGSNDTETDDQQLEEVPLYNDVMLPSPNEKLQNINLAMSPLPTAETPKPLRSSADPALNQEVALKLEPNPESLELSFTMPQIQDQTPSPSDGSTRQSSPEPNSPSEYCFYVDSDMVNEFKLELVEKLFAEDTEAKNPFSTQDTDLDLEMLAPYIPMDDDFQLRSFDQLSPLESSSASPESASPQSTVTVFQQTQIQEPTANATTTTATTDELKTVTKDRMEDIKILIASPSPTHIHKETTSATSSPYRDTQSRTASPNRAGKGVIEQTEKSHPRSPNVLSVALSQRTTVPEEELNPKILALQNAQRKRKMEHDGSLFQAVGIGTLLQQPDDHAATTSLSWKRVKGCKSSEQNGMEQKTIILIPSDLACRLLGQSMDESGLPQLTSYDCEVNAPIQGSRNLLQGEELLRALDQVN

For `CCC=C(C)C=O`, the outcome in [1], in [2], in [3], in experiment [4], in experiment [5] and in [6] was inactive. Also, the outcome in [7], in experiment [8], in experiment [9], in experiment [10], in experiment [11] and in experiment [13] was inactive. Further, the call in [14], in experiment [15], in experiment [16] and in [17] was inactive. In experiment [12], the AC50 was 24.7 µM (active).
As for `CC(=O)CC(=O)N(C)C`, the result in experiment [1], in experiment [2], in experiment [3], in experiment [4], in experiment [5] and in experiment [6] was inactive. Further, the outcome in experiment [7], in [8], in experiment [9], in experiment [11], in experiment [12] and in experiment [13] was inactive. Also, the compound was classed as inactive in experiment [14], in [16], in [18] and in experiment [17].
For the compound `C=CC(C)(CCC=C(C)C)OC(=O)CC` (stereo not given), the call in experiment [1], in experiment [2], in [3], in experiment [4], in [5] and in experiment [6] was inactive. Moreover, the call in experiment [19], in experiment [8], in experiment [9], in experiment [10], in experiment [11] and in [13] was inactive. Also, the compound was called inactive in experiment [14], in experiment [15], in [16], in experiment [18] and in experiment [17]. The AC50 in experiment [12] was 31 µM (active).
Regarding `Brc1cc(Br)cc(Br)c1`, the compound was classed as inactive in experiment [1], in [2], in experiment [3], in experiment [4], in experiment [5] and in experiment [6]. Also, the outcome in experiment [19], in experiment [8], in experiment [9], in [10], in [11] and in experiment [20] was inactive. For the same compound, the call in experiment [13], in [14], in experiment [15], in experiment [16], in experiment [18] and in experiment [17] was inactive. Besides, in experiment [12], the AC50 is 100 µM (active).
